This is an account of results in the supplement of paper PMC6555819.

This experiment deals with RARa homodimer (NR concentration 270 nM). Kind of experiment: PBM binding z-score (relative to random genomic background probes); higher = stronger binding; sequences stand for … in GC…GCGATTGACAGCGTAGAATGAAGG
In outline: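 Scanned fluorescence from custom Agilent 4×180K protein-binding microarrays was regression-normalized. Binding z-scores use random background probes as reference. Ligand-free nuclear receptor dimers were incubated on the arrays for 1 h and detected with antibodies against each partner (one per run).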
AATACAGGGTCATCGTAGGCCAGAGAACGCACAG: the PBM binding z-score came to 1.51.
In the case of CCGACTGGGGCATAAGGTTACGATAAGCCAGCCC it was -0.594; in that of CGTCCAAGGTCAGAGAGGTAAGTGAATGCCGAGT, 0.288; in that of TCGAGTAGGTTACCAATGGGGCGTTCAGCTTTCT, -0.443.
Take CCTCCTGGGCCAAAGGTCATTGATTCCAATGCTC: the PBM binding z-score was 0.948.
In the case of GCGACTGGGGCATCAGGAGGTTACCATAACTTAA it was -0.466; in that of CCTATTAGTTGACCATAAGGGCAACGGAAGCTCG, 1.45; in that of CAAACTAGGTCAACGGAAGGTCAAAGTCCGCATG, 2.65.
On to ACTATTAGTTGAGACGCGGGCAACCGATAGGTTG, for which the PBM binding z-score was -0.0314.
For ACTAGTTAGTCAGCTGAGGTCACACACAATTCGG the value was 1.35; for ATCGAAAGGTCGAAGGTGAATATACCCACCCGAA, 0.699; for ATATCTAGGTTAGCTGGGGTCATTCAGACTAGGC, 1.57.
For TCTTGTAGATCAAGCAGGTTAAGAAGGCCTGAGT the value was -0.212.
In turn, CCAGACAGGTTAAAGGTAACTCAGTCTGGTACGC yielded a PBM binding z-score of 0.287.
In turn, TCTTGTAGATCAAAGGTTAAGTAAGCCGAAGCCT displayed a PBM binding z-score of 0.12.
For TCTGCAAGGTCAGTTGGTCAGCTAACGAGCTGCC the value was -0.428; for TTACCAAGGTGAAGGTCGCTGATCCCTCTGTAGA, -0.643; for ACTTACGGGGCAACGAGGTTATAGCACGCGTATA, 0.365.
In the case of TCTGCTAGGTCAACGATGGTCAGCCAATCTGCTA it was -0.83; in that of ATCTCTACGTAACCAAGTTCAGTGAATGCCGAAC, 0.401; in that of GCTATTAGTTGAAAGGGCATCCGAATGATTCTCG, 0.477.
For CGAACTAGGTCGTTGACAGGACAGTGAATAGTAA the value was -0.436; for TCATATAGGTAACAGGTGAAAGTCGGTGTGGTAA, 1.18.
In turn, AGAATGAGGTTACCAAAGATCAGGGACACGCTTG showed a PBM binding z-score of 0.459.
For CGAACTAGGTCAAGGACAGTGCATCTCCGCACGC the value was -0.145; for CCTACTGGGCCATCTGGTCATTGATATCAACGTT, 0.0969; for CGTCCAAGGTCAAAGGAGGTCAGTGAAGACAGAT, 0.875.
For ACTAGCAGGCCAAGTTTGGGTGACTCAAACAAAG the value was -0.374.
In the case of CAAACTAGGTCACCGGAAGGTCAAAATCCGCATG it was 3.23; in that of CCTGCTAGGTCAATGGTCAACTAAAGCAGCTCGC, -0.296.
In turn, CCAGACAGGTGAGAAGGTATCTCAGCCTCGATTA registered a PBM binding z-score of 0.147.
TCTAGCAAGCCAGAGGGTCACTCAAGAGGTACGG came in with a PBM binding z-score of -0.908.
For CGTCCAAGGTCAGAGAGCTCAGTGAATGCCGAGT the value was 0.367.
For CGTCCAAGGTCAAGGTCAGCGAAAGAGACTCGAA the value was 0.668.
For CCTACTCGGCCATTCAGAGGTCATTGATCATATG the value was 1.67; for TCGAATAGGTTACCAATGGGGCATTCAGCTTTCT, 0.281.
With ATCGAGAGGTCGAAGGTGAGTATACCCACCCGAA, the PBM binding z-score is -0.646.
Consider CCTTGCAGGCCAGGGTCACTCAAGCATTTCGCTT, for which the PBM binding z-score is -0.43.
Turning to TCGCGTAGGTTAGTCGGGGCATTCAGCCAACATA, the PBM binding z-score is -0.333.
In the case of AGGATGAGGTTACCAAAGATCAGGGAAACGCTTG it was 0.36.
